Values joined by “and” are separate entries in the source; they are usually repeats but may differ in a detail not shown here. Equal values may be shown once. Inconclusive results are not listed. Entries that show only a call come without a potency. Where a structure was tested more than once in an assay, its records may differ in their call. Active and inactive are the calls of the source. Calls follow the shape of the dose curve; as a rule, active = well fitted cell-killing curve with a large enough effect in the repeat runs; inconclusive = weak or mixed curves, or effect the other way; inactive = flat fitted curve, though single readings scatter.
experiment: qHTS RealTime-Glo MT Cell Viability Assay in HEK293 cells - 24 hour (AID 1224886); conditions: RealTime-Glo luminescence; series mostly up to 76.8 µM; activity change, negative = cytotoxicity: at the top concentration; also: nearly all actives have a fitted effect of over 50% in size; as to activity change, negative = cytotoxicity: top concentration of the series differs between compounds
Text: National Center for Advancing Translational Sciences [NCATS]
NIH Chemical Genomics Center [NCGC]
U.S. Environmental Protection Agency [EPA]
National Institutes of Environmental Health Sciences [NIEHS]
National Toxicology Program [NTP]
U.S. Food and Drug Administration [FDA]
Measure of cell viability is critical in the cell-base assay. Analysis of cell viability is necessary for the characterization of cell responses to cytotoxic drugs and environmental stress. A RealTime-Glo MT Cell Viability Assay to monitor cell viability in real time of continues cell culture during 40 hours of compound treatment was used to screen Tox21 10K library compounds in Hek293 cells. The RealTime-Glo MT Cell Viability Assay is a nonlytic, homogeneous, bioluminescent method to measure cell viability in real time using a simple, plate-based method. The assay involves adding NanoLuc luciferase and a cell-permeant prosubstrate to cells in culture. Viable cells reduce the proprietary prosubstrate to generate a substrate for NanoLuc luciferase. This substrate diffuses from cells into the surrounding culture medium, where it is rapidly used by the NanoLuc Enzyme to produce a luminescent signal. The signal correlates with the number of viable cells, making the assay well suited for cytotoxicity studies.
Tox21 Assay Protocol Summary:
The mixture of Hek293 cell suspension and reagents were dispensed at 600cells/6 ul/well in 1536-well tissue culture treated black solid bottom plates using a Multidrop dispenser. After the assay plates were incubated at a 37 C/5% CO2 incubator for 5 hours, 23 nL of compounds dissolved in DMSO, positive and negative controls was transferred to the assay plate by a pintool work station. The plates were incubated at 37 C for 40 hours. The luminescence intensity were measured at 0h, 8h, 16h, 24h, 32h and 40h time points using ViewLux plate reader during compound treatment.
Potency is read from the fitted curve at half-maximal effect.

SMILES	Potency	activity change, negative = cytotoxicity
CN(C)CCOC(=O)COc1ccc(Cl)cc1	inactive	
CC(C)(C#N)c1cc(Cn2cncn2)cc(C(C)(C)C#N)c1	inactive	
CC(C)(C)c1cc(Cc2cc(C(C)(C)C)c(O)c(C(C)(C)C)c2)cc(C(C)(C)C)c1O	inactive	
CCCCC(C=O)CC (stereo not given)	inactive	
CCCCCCCCCCCC(=O)OC	inactive	
COc1ccc(CCC(C)=O)cc1	inactive	
CCNc1ccccc1	inactive	
CC(O)CC(C)(C)O (stereo not given)		2.29% (inactive)
CC(C)c1cccc(C(C)C)c1	inactive	
CC(=O)OCc1ccco1		10.7% (inactive)
O=[N+]([O-])c1ccc2nc[nH]c2c1	inactive	
Cc1ccc(S(=O)(=O)N=C=O)cc1	inactive	
CCOCCOCCOCCO	inactive	
NCCN1CCNCC1	inactive	
C=CC[N+](C)(C)CC=C	inactive	
CCCCCC(=O)O	inactive	
CCNc1cccc(C)c1	inactive	
CNC(=O)Oc1ccc2c(c1)[C@]1(C)CCN(C)[C@@H]1N2C	inactive	
COc1ccc(C)cc1N	inactive	
CNC(=S)N(C)C	inactive and 13 µM (active)	

SMILES	Potency	activity change, negative = cytotoxicity
O=S(=O)(O)c1ccccc1	inactive	
CC(C)OP(=O)(CP(=O)(OC(C)C)OC(C)C)OC(C)C	inactive	
CCCCCCCCCCCCCCCCO	inactive	
CC(C)CCCCCCCOC(=O)CCCCC(=O)OCCCCCCCC(C)C	inactive	
CC1(C)OC[C@@H]2O[C@@]3(C(=O)O)OC(C)(C)O[C@H]3[C@@H]2O1	inactive	
Cc1ccc(C(C)C)c(O)c1	inactive	
C=C(C)C(=O)OCC(C)C	inactive	
C=C(C)[C@H]1CC=C(C)C(=O)C1	inactive	
CCO[Si](CCCN)(OCC)OCC	inactive	
O=c1[nH]cnc2[nH]ncc12	inactive	
c1ccc(Oc2ccccc2)cc1	inactive	
NC(=S)NNC(N)=S	inactive	
COc1ccc(OC)cc1	inactive	
CCNC(=S)NCC	inactive	
CCc1ccccc1CC	inactive	
COCCCN	inactive	
CC(=O)Oc1ccc(C)cc1	inactive	
CC(CCl)OP(=O)(OC(C)CCl)OC(C)CCl (stereo not given)		-4.29% (inactive)
CC(=O)OC1CC(C)OC(C)O1 (stereo not given)	inactive	
c1ccc2c(c1)Cc1ccccc1-2	inactive	

Source: PubChem BioAssay (Tox21)
